Source: PubChem BioAssay (Tox21)
Records with an inconclusive call do not appear. Calls of active or inactive are those of the source. Unless noted, the call rests on the fitted dose curve; in most records, active means well fitted curve in the direction sought with a large enough effect in the repeat runs; inconclusive means weak or mixed curves; inactive means no such curve, though single readings can be large; an effect the other way counts as inactive or inconclusive.

Columns and labels:
[1] = target: Retinoic acid receptor RXR-alpha (Homo sapiens) (UniProt P19793); test: qHTS assay to identify small molecule agonists of the RXR signaling pathway (AID 1159527; calls by dose curve; further: nearly all actives have a fitted effect of over 35% in size)
Sequence of Retinoic acid receptor RXR-alpha (Homo sapiens) (P19793 whole entry, looked up): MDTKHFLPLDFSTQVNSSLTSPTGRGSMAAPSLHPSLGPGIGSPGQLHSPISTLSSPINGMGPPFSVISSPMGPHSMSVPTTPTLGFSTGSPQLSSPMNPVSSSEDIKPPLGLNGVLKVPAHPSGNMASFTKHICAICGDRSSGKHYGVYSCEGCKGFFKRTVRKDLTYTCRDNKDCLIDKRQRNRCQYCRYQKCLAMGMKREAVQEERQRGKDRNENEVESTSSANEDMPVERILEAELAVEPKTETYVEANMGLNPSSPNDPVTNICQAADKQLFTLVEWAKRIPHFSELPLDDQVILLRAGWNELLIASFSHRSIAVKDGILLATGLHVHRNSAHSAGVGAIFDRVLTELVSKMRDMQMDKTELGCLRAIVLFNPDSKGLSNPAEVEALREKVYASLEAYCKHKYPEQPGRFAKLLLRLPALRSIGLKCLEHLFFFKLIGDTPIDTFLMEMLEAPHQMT
Summary of the method: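 qHTS of the Tox21 10K library in GeneBLAzer RXR-alpha HEK 293T cells carrying a beta-lactamase reporter […]; 16 hr treatment, 9-cis retinoic acid as agonist control, FRET read-out.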

[2] = qHTS assay to identify small molecule agonists of the RXR signaling pathway - cell viability counter screen (AID 1159529); further: series mostly up to about 77 µM; nearly all actives have a fitted effect of over 50% in size
Summary of the method: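 Cell viability is measured by CellTiter-Glo luminescence, 30 min at room temperature, in wells already read for beta-lactamase. Engineered HEK 293T cells (RXR-alpha-UAS-bla) are dosed 16 hr at 37 C. Tetraoctyl ammonium bromide serves as positive control.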

[3] = qHTS assay to identify small molecule antagonists of the retinoid acid receptor (RAR) signaling pathway - cell viability counter screen (AID 1159551); further: nearly all actives have a fitted effect of over 35% in size
Summary of the method: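 Retinol-stimulated (1 uM final) C3RL4 cells, compound 6 h, 37 C; readout CellTiter-Glo luminescence (ATP) after 30 min RT incubation.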

[4] = qHTS assay to identify small molecule antagonists of the retinoic acid receptor (RAR) signaling pathway (AID 1159552; further: nearly all actives have a fitted effect of over 50% in size)
Summary of the method: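 Quantitative HTS in C3RL4 RARE-luciferase reporter cells. Compounds were added with 1 uM (final) retinol; luminescence was read after 6 hr.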

[5] = target: Luciferin 4-monooxygenase (Photinus pyralis) (UniProt P08659); test: qHTS assay to identify small molecule inhibitors of firefly luciferase (AID 1224835); further: series mostly up to about 120 µM; nearly all actives have a fitted effect of over 25% in size
Sequence of Luciferin 4-monooxygenase (Photinus pyralis) (P08659 whole entry, looked up): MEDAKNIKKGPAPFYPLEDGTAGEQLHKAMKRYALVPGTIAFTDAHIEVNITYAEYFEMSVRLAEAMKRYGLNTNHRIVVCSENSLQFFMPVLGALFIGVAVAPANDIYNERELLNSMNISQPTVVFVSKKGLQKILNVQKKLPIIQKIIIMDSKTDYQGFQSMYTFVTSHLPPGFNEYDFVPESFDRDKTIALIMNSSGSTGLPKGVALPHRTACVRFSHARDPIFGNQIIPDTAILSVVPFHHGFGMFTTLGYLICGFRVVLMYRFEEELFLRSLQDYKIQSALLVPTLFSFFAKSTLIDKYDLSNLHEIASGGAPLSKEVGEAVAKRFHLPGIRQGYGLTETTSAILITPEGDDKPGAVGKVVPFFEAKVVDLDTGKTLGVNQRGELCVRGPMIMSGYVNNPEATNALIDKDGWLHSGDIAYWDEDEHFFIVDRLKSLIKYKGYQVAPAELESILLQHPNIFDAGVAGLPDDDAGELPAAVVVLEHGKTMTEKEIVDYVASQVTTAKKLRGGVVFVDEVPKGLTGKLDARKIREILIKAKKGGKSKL
Summary of the method: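 Inhibition of purified Photinus luciferase is measured by luminescence. Substrate levels (D-luciferin, ATP) sit at their KM values. Each compound is tested in a concentration series.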

[6] = qHTS assay to identify small molecule agonists of the constitutive androstane receptor (CAR) signaling pathway - cell viability counter screen (AID 1224836); further: series mostly up to about 92 µM; nearly all actives have a fitted effect of over 45% in size
Summary of the method: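 Counter screen multiplexed with the CAR reporter readout: HepG2 cells co-transfected with hCAR and the CYP2B6-2.2kb construct receive a 15-concentration compound series and 0.75 uM PK11195 (final), then CellTiter-Fluor fluorescence is read after 23 h.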

[7] = qHTS assay to identify small molecule antagonists of the constitutive androstane receptor (CAR) signaling pathway - cell viability counter screen (AID 1224837); further: series mostly up to about 92 µM; nearly all actives have a fitted effect of over 45% in size
Summary of the method: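 Counter screen run in HepG2-CYP2B6-hCAR cells: 4 hr settle, compound titration (15 concentrations) with 50 nM CITCO, 23 hr at 37 C/5% CO2, CellTiter-Fluor fluorescence.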

[8] = target: Nuclear receptor subfamily 1 group I member 3 (Homo sapiens) (UniProt Q14994); test: qHTS assay to identify small molecule antagonists of the constitutive androstane receptor (CAR) signaling pathway (AID 1224838);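 further: HepG2 cells stably expressing hCAR with CYP2B6 luciferase reporter stimulated by CITCO; nearly all actives have a fitted effect of over 40% in size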
Sequence of Nuclear receptor subfamily 1 group I member 3 (Homo sapiens) (Q14994 whole entry, looked up): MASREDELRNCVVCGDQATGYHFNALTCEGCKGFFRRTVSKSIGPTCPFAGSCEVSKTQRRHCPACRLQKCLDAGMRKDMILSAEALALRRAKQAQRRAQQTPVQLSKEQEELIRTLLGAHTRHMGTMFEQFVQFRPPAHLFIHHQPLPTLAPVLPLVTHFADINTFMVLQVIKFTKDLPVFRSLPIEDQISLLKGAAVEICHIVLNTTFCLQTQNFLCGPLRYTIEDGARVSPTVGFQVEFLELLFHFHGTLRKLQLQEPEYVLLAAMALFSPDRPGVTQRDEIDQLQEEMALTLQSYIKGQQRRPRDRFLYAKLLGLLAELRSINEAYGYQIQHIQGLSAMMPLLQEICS
Summary of the method: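 Cell line: HepG2 double-stable for hCAR and CYP2B6-2.2kb reporter. Agonist: CITCO, 50 nM final. Compounds: 15 concentrations, 24 h, 37 C. Detection: ONE-Glo luminescence.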

[9] = target: Nuclear receptor subfamily 1 group I member 3 (Homo sapiens) (UniProt Q14994); test: qHTS assay to identify small molecule agonists of the constitutive androstane receptor (CAR) signaling pathway (AID 1224839); further: series mostly up to about 92 µM; nearly all actives have a fitted effect of over 15% in size
Summary of the method: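 A 15-concentration quantitative screen uses HepG2 cells co-transfected stably with human CAR and CYP2B6-2.2kb reporter. Treatment lasts 24 h with 0.75 uM PK11195 final present; ONE-Glo luminescence is the signal.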

[10] = qHTS assay to identify small molecule antagonists of the estrogen related receptor signaling pathway with the pleiotropic PPARgamma coactivator (PGC) from Tox21 10K library - cell viability counter screen (AID 1224840; active means well fitted cell-killing curve with a large enough effect in the repeat runs, not every such curve was filed as active; further: nearly all actives have a fitted effect of over 40% in size)
Summary of the method: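 Following seeding of 2,000 PGC/ERR cells/well and 6 hours' incubation, test compounds were delivered in DMSO. The plates then sat 17.5 hours at 37 C before a fluorogenic live-cell protease reagent (CellTiter-Fluor) was read after 30 min.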

[11] = target: Thyrotropin receptor (Homo sapiens) (UniProt P16473); test: qHTS assay to identify small molecule agonists of the thyroid stimulating hormone receptor (TSHR) signaling pathway (AID 1224843; calls by dose curve; further: nearly all actives have a fitted effect of over 45% in size)
Sequence of Thyrotropin receptor (Homo sapiens) (P16473 whole entry, looked up): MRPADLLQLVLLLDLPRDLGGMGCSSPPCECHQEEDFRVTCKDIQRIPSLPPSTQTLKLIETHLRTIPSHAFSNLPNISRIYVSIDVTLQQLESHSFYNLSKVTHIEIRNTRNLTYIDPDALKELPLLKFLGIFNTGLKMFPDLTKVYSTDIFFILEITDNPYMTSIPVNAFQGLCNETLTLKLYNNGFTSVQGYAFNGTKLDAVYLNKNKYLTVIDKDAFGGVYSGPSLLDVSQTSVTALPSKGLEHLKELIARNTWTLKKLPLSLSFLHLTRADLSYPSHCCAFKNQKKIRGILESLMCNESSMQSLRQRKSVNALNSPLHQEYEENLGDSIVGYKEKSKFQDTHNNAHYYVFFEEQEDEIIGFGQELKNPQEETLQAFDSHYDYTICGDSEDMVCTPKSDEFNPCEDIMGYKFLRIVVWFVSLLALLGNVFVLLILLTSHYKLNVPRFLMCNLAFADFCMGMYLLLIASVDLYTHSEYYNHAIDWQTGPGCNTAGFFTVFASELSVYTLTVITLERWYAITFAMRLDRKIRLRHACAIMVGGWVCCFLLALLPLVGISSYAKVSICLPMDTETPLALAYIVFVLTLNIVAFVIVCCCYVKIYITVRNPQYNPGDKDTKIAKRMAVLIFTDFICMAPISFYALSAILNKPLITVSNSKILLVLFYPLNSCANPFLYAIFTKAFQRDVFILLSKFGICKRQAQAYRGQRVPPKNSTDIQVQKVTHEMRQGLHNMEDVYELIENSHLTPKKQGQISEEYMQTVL
Summary of the method: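 HEK293 cells stably bearing the thyrotropin receptor were plated at 800 cells/well and challenged with compound (30 min, RT). Accumulated cAMP was quantified via cAMP-d2 competing for cryptate-tagged antibody.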

[12] = qHTS assay to identify small molecule agonists of the hypoxia (HIF-1) signaling pathway - cell viability counter screen (AID 1224844; calls by dose curve; further: nearly all actives have a fitted effect of over 50% in size)
Summary of the method: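 Cells (HRE-bla ME-180, 2,000 per well) sat 5 hrs at 37C, got compound for 17 hrs, were read for CCF4-AM FRET, and were finally lysed with CellTiter-Glo for a 30 min room-temperature luminescence read.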

[13] = qHTS assay to identify small molecule agonists of H2AX (AID 1224845; active means well fitted activation curve with a large enough effect in the signal ratio in the repeat runs, not every such curve was filed as active; the % refers to the signal ratio)
Summary of the method: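 Phospho-H2AX Ser139 measured by HTRF (ex 320 nm; em 665 and 620 nm) after 24 hr antibody incubation. Compounds, 15 concentrations, 0.76% DMSO, were applied to CHO-K1 cells for 3hr at 37C before lysis.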

[14] = qHTS assay to identify small molecule agonists of the hypoxia (HIF-1) signaling pathway (AID 1224846; active means well fitted activation curve with a large enough effect in the signal ratio in the repeat runs, not every such curve was filed as active; the % refers to the signal ratio)
Summary of the method: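 A low-serum medium (0.5% dialyzed FBS) holding 2,000 HRE-bla ME-180 cells per well is preincubated for 5 hrs, dosed with compounds by pintool, and kept a further 17 hrs at 37C, 5% CO2 before CCF4-AM FRET detection of beta-lactamase.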

[15] = qHTS assay to identify small molecule agonists of H2AX - cell viability counter screen (AID 1224847; calls by dose curve; further: top concentration of the series differs between compounds; nearly all actives have a fitted effect of over 30% in size)
Summary of the method: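 We seed wild-type CHO-K1 cells overnight, treat them for 3 hr at 37C with compounds in 15-concentration series, and quantify remaining viability by CellTiter-Glo luminescence.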

[16] = qHTS assay to identify small molecule agonists of the retinoic acid receptor (RAR) signaling pathway (AID 1159553)
Summary of the method: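 Reporter readout comes from luciferase under RARE control in C3RL4 cells; compound exposure lasts 6 hr at 37 C in 5% CO2, and luminescence is recorded following a 30 min room-temperature incubation with reagent.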

[17] = qHTS assay to identify small molecule antagonists of the estrogen related receptor (ERR) signaling pathway from Tox21 library - cell viability counter screen (AID 1224834); further: nearly all actives have a fitted effect of over 30% in size
Summary of the method: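 After 17.5 h of compound exposure at 37 C, ERR cells are incubated with CellTiter-Fluor for 30 min and fluorescence intensity serves as the viability measure.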

Measured: Potency

CO/N=C(/C(=O)N[C@@H]1C(=O)N2C(C(=O)[O-])=C(C[n+]3ccn4ncccc43)CS[C@H]12)c1nsc(N)n1
not listed: [16] | [17]
inactive: all other assays above

CC(=O)C1C(=O)C=C(C)OC1=O (configuration not stated)
not listed: [4]
inactive: all other assays above

Cc1ccc(C(=O)O)cc1[N+](=O)[O-]
not listed: [4]
inactive: all other assays above

CC(Oc1cc(Cl)ccc1Cl)C(=O)O (configuration not stated)
not listed: [4] | [7] | [11]
inactive: all other assays above

O=C(O)CONC(=O)c1ccccc1
not listed: [4] | [16]
inactive: all other assays above

Cc1c(C(=O)c2c[nH]n(C)c2=O)ccc(S(C)(=O)=O)c1C1=NOCC1
not listed: [4] | [8] | [11]
inactive: all other assays above

C=C(C)[C@@H]1CC=C(C)CC1
not listed: [4] | [5] | [11] | [16]
inactive: all other assays above

O/N=C/C=N/O
not listed: [4] | [8]
inactive: all other assays above

CN(C)C(C)(C)CO
not listed: [4] | [7] | [17]
inactive: all other assays above
